# Screening data (PubChem BioAssay)
# Sampled rows, rich in hits. Any-hit rate of the full collection: about 7.8%.
# HCMV inh: qHTS Assay for inhibitors of the human cytomegalovirus (HCMV); HFF cells, HCMV-luciferase reporter, 72 h; active compounds read low; AID 1259415, 2018; 410,000 tested, 4.5% active; activity change, negative = inhibition, % at 57.5 µM; in the data active = activity change below about -60%; inconclusive = no clear call, values can overlap the other calls; inactive = above about -39%
#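 Two compound doses tested in HFFs infected with HCMV-luciferase, MOI 1 PFU/cell, 72 h at 37C. Lysate luminescence read with OneGlo; data normalized against buffer-only and 10uM Salinomycin inhibitor controls.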
# VACV Venus inh: qHTS for Stage-Specific Inhibitors of Vaccinia Orthopoxvirus: Venus Reporter Primary qHTS; Vaccinia virus Venus reporter expression, fluorescence; Potency, µM (doses to about 36.5 µM), hits mostly inhibitors; 330,000 tested, 0.46% active; AID 720580, 2013; calls by dose curve; tested in A549 cells; note: nearly all actives have a fitted effect of over 30% in size
# MARV entry inh: qHTS for inhibitors of binding or entry into cells for Marburg Virus. Marburg virus pseudotyped entry inhibition, cell reporter. Potency, µM (top dose mostly 37.8 µM), hits mostly inhibitors. 300,000 tested, 1.8% active. AID 540276, 2011; calls by dose curve; tested in HEK293 cells
# VACV mCherry inh: qHTS for Stage-Specific Inhibitors of Vaccinia Orthopoxvirus: mCherry Reporter Primary qHTS. Vaccinia virus mCherry reporter infection, fluorescence. Potency, µM (top dose mostly 36.5 µM), actives largely listed as inhibitors. 310,000 tested, 0.63% active; calls by dose curve; tested in A549 cells; note: nearly all actives have a fitted effect of over 35% in size
# LASV entry inh: qHTS for Inhibitors of binding or entry into cells for Lassa Virus | Lassa virus pseudotype entry inhibition, cell reporter | Potency, µM (titrated, usually from 37.9 µM), most hits filed as inhibitors | 300,000 tested, 1.2% active | AID 540256, 2011; calls by dose curve; tested in HEK293 cells; note: nearly all actives have a fitted effect of over 50% in size
# HCV inh: qHTS Assay for Inhibitors of Hepatitis C Virus (HCV); 340,000 tested, 3.4% active; Potency, µM (titrated, usually from 41.8 µM), actives largely listed as inhibitors; Huh7.5.1 HCVcc-Cre infection, luciferase reporter, 44 h; AID 651820, 2012; active = well fitted inhibition curve with a large enough effect; inconclusive = small, poorly fitted or top-dose-only effect, or another doubt; inactive = no such curve, though single readings can be large or run the other way
#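 Whole-lifecycle infectious HCVcc-Cre system; cells 1,000/well, compound then virus (~0.5 moi) added 4 h after plating, 44 h culture. Luciferase read 15 sec following 15 min substrate incubation, room temp.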
# Hits are given with their value; n = inactive; u = inconclusive; x = no result shown; ! = repeats disagree.
SMILES,HCMV inh,VACV Venus inh,MARV entry inh,VACV mCherry inh,LASV entry inh,HCV inh
N/N=C(/C(=O)N1CCN(c2ccccn2)CC1)c1ccccc1I,n,x,x,x,x,x
COc1ccccc1[C@@]1(C)ON(c2ccccc2C(F)(F)F)C1=O,n,u,x,u,x,3.2µM
CC(C)(C)N1C(=O)c2ccccc2NC(=O)N1Cc1ccc(Br)cc1,-64.9,u,u,n,n,n
CC1CC2C(C(O)CC3(C)C2CCC3(O)C(=O)CO)C2(C)C=CC(=O)C=C12 (stereo not given),n,n,n,n,n,n
COCCNC(=O)c1cccc(Nc2nc(-c3ccccc3)c3cc(Cl)ccc3n2)c1,n,x,n,x,n,10µM
OCC1(Cc2cccc(C(F)(F)F)c2)CCN(Cc2cc(F)cc(F)c2)CC1,-62.0,u,u,n,u,u
O=C(Nc1nc2c(s1)CCCC2)C1COc2ccccc2O1 (stereo not given),n,n,u,n,5.8µM,u
CN(C)c1ccc(/C=N/NC(=O)c2cc(-c3ccc4c(c3)OCO4)n[nH]2)cc1,n,n,n,n,u,u
CCN(CC)S(=O)(=O)c1cccc(C(=O)/C=C2/N(C)c3ccccc3C2(C)C)c1,u,n,u,n,u,10µM
Cn1c(SCc2ccc(Cl)cc2)nnc1-c1ccc(NC(=O)CCc2ccccc2)cc1,x,n,x,n,x,x
CCN(CC)c1cc(C)c2cc(NC(=O)/C=C/c3ccccc3Cl)ccc2n1,-107,n,n,n,n,x
COc1ccc2oc(C(=O)OCC(=O)c3ccc4c(c3)OCCO4)c(C)c2c1,n,n,u,n,16.4µM,n
COc1ccc(C(=O)NCCN2Cc3cc(C)ccc3OC(C)C2)c(OC)n1 (stereo not given),x,n,x,n,x,x
COc1ccc(CN(C)C(=O)CCc2ccc(S(=O)(=O)N3CCCCCC3)cc2)c(OC)c1,n,x,x,x,x,u
CCOc1ccc(OCC)c(S(=O)(=O)NC2CC(C)(C)NC(C)(C)C2)c1,n,n,u,n,u,n
CC1=CC(C)(C)N2C(=O)C3(SCC(=O)N3c3ccc(F)cc3)c3cc(C)cc1c32 (stereo not given),-66.9,x,u,x,n,u
O=C(Nc1nc(-c2ccccn2)cs1)c1ccc(F)c(S(=O)(=O)N2CCOCC2)c1,-97,x,x,x,x,3.5µM
NS(=O)(=O)c1ccc(CNc2ncnc3sccc23)cc1,n,n,n,n,n,n
N#Cc1ccccc1S(=O)(=O)N1CCCC(c2nc3c(nnn3Cc3cccc(Cl)c3)c(=O)[nH]2)C1 (stereo not given),u,n,n,n,n,x
Cc1cccc(N2CCN(CCCNC(=O)c3ccc(NC(=O)C4=CSCCO4)cc3)CC2C)c1 (stereo not given),n,n,u,n,u,11µM
NS(=O)(=O)c1ccc(CCNc2ncnc3sccc23)cc1,u,x,u,x,u,5.6µM
N#Cc1cccc(-c2cc(NCc3cccs3)ncn2)c1,x,n,x,u,x,x
COc1cccc(CNCCSc2nnnn2C)c1OCc1ccc(Cl)cc1Cl,-61,n,u,n,u,x
COc1ccccc1CNC(=O)c1nnn(CC(=O)Nc2c(C)cccc2C)c1N,n,n,x,n,u,x
CCN(CCC#N)c1ccc(/C=C/c2ccnc3ccccc23)cc1,x,n,x,n,x,x
SMILES,HCMV inh,VACV Venus inh,MARV entry inh,VACV mCherry inh,LASV entry inh,HCV inh
CCc1cccc(NC(=O)CSc2ncccc2C(=O)Oc2ccccc2Cl)c1,n,n,x,n,n,x
Cc1ccc(S(=O)(=O)N(CC(=O)N2CCCCCC2)c2ccccc2)cc1,n,x,n,x,6.51µM,n
C/C(=N/Oc1nc(C)cc(C)n1)c1ccc(Cl)cc1Cl,-61.1,n,n,x,n,n
Cc1ccccc1-c1nnc(SCC(=O)NC2CCCCC2)o1,n,n,n,x,n,n
O=C(NCc1ccc(Cl)cc1)N1CCN(S(=O)(=O)c2ccccc2)CC1,-66.6,n,n,n,u,n
COC(=O)c1ccc2nc(NC(=O)C3CCCCC3)sc2c1,n,x,u,x,n,n
COC(=O)c1sc2cccc(F)c2c1S(=O)(=O)N1CCN(c2ccccc2OC)CC1,n,n,x,n,u,x
CNc1ncnc(Sc2nc(N)nc3nc[nH]c23)c1[N+](=O)[O-],-77,u,u,5µM,2.5µM,u
CCOC(=O)C1CCCN(S(=O)(=O)c2csc(C(N)=O)c2)C1 (stereo not given),n,n,x,n,n,x
CCOc1ccc(CCNC(=O)c2nn(C)c3c2CS(=O)(=O)c2ccccc2-3)cc1OCC,n,n,u,n,u,6.3µM
Cc1ccc(-n2cc(CN3CCC(CO)(Cc4cccc(C(F)(F)F)c4)CC3)cn2)cc1,-99.2,11.2µM,u,u,u,11.2µM
O=C(CSc1ncnc2c1cnn2-c1ccccc1)NC1CCCC1,n,n,n,n,n,10µM
COc1cc(-c2nc(-c3ccccn3)no2)cc(OC)c1OC,n,n,n,n,n,4µM
CCOC(=O)c1[nH]c(C)c(CCC(=O)N2CCN(c3ccc(OC)cc3)CC2)c1C,n,n,x,n,n,x
Cc1ccc(N(C)/N=C/c2ccc(Cl)cc2Cl)nn1,-68,x,x,x,x,n
CCOc1ccc(NC(=O)c2nc(S(=O)(=O)Cc3ccccc3F)ncc2Cl)cc1,-100,u,u,u,u,x
Cc1ccc2[nH]cc(C(c3ccccc3)c3ccc(C)s3)c2c1 (stereo not given),-100,n,u,n,u,x
COc1ccc(-c2c(-c3cc(OC)cc(OC)c3)n(C)c3ccc(-c4cnc(N)nc4)cc23)cc1,n,u,x,n,x,n
CCOc1ccc(OCCC(=O)OCC(=O)NCCc2ccc(S(N)(=O)=O)cc2)cc1,-73.4,x,x,x,x,n
Cc1ccc2nc(NC(=O)c3nc(SCc4ccccc4C)ncc3Cl)sc2c1,n,n,n,n,n,x
COc1ccccc1CC(=O)Nc1cccc(S(=O)(=O)N2CCOCC2)c1,n,n,n,n,n,u
